Screens as filed in PubChem BioAssay.
In the library only some 3.6% were active in any assay of this set; here they are far more common.
esBAF inh = Bmi1 luciferase reporter increase in mESCs, primary screen, esBAF inhibitor project, mouse ES cells, Bmi1 luciferase knock-in, single point; 24 h; 100% = twice the neutral-well signal; reporter increase, % at 12.5 µM; 2% of 350,000 active; in the data active = activation above about 40%;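 note: 0% = median of the plate's neutral control wells and 100% = double that signal; a rise in the Bmi1 reporter signal indicates esBAF inhibition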
MITF act = activators of MITF-driven TRPM1 promoter reporter, primary screen, cell-based, SK-MEL-5, luciferase, single point; SK-MEL-5 TRPM1-promoter luciferase, 24 h; % of positive control, neutral wells = 0; activation, % at 12.5 µM; 0.75% of 300,000 active;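 active = mean activation of at least 80% with every replicate also reaching 80%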;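 note: 0% = neutral control wells and 100% = parthenolide positive control wells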
Wnt bcat act = Wnt/beta-catenin pathway activators, primary screen, cell-based, plate reader, single point; Wnt/beta-catenin reporter cell assay, activator; 1.2% of 300,000 active; AID 743398, 2014; activation, % at 9.35 µM; in the data active = activation above about 30%, passing the limit was not always enough;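 note: 0% = neutral control wells and 100% = positive control wells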
A3G deaminase = APOBEC3G DNA deaminase inhibitors, primary screen, biochemical, fluorescence, single-stranded DNA substrate, uHTS | DNA dC->dU-editing enzyme APOBEC-3G (Homo sapiens), Q9HC16 | inhibition, % at 20 µM | recombinant A3G, ssDNA deamination FAM/TAMRA fluorescence | AID 493012, 2011 | 0.28% of 330,000 active;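 active = inhibition of at least 40% at 20 µM, with no more than 30% in the related APOBEC3A deaminase screen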;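 note: plate controls were DMSO wells with A3G for no effect and wells lacking A3G enzyme for full effect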
Target sequence (Q9HC16 whole entry, looked up): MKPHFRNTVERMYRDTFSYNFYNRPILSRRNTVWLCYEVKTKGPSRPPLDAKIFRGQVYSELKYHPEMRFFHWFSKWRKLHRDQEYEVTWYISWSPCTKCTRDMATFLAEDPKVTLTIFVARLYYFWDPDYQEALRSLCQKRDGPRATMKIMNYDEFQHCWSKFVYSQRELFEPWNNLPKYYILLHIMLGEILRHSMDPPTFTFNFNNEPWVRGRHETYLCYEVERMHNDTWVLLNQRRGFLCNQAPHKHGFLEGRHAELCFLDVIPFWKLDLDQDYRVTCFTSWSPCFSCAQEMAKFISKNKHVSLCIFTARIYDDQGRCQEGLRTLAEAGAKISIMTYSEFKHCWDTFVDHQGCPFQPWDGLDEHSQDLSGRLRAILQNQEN
A3A deaminase = APOBEC3A ssDNA deaminase inhibitors, primary screen, selectivity assay for APOBEC3G inhibitor project, biochemical, FAM/TAMRA oligo cleavage fluorescence; 0.41% of 330,000 active; recombinant A3A, FAM/TAMRA ssDNA deamination fluorescence; inhibition, % at 20 µM;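 active = at least 40% inhibition at 20 µM here, with at most 30% in a related deaminase screen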;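 note: plate controls were A3A with DMSO for no effect and wells lacking A3A enzyme for full effect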
Target sequence (P31941 whole entry, looked up): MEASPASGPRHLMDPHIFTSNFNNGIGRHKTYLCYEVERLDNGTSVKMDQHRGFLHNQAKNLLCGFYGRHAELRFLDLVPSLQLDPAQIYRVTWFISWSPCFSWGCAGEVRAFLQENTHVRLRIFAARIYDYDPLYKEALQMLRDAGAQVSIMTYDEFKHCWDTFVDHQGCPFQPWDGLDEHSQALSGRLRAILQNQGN
PHOSPHO1 inh = PubChem AID 1565; Phosphoethanolamine/phosphocholine phosphatase (Homo sapiens), Q8TCT1; recombinant PHOSPHO1, absorbance phosphatase assay; inhibition, % at 13.3 µM; 1.1% of 290,000 active; in the data active = inhibition above about 60%
* hit, by the source's call; ? = inconclusive; / = not tested or not shown.

SMILES	esBAF inh	MITF act	Wnt bcat act	A3G deaminase	A3A deaminase	PHOSPHO1 inh
Nc1ccc2nc(-c3ccccc3)cnc2c1	/	/	72*	-19	-7	/
N/C(=N\OC(=O)Cc1ccccc1[N+](=O)[O-])c1cccc(Br)c1	3	-4	37*	0	4	15
COc1ccc(-c2cc(C(=O)N3CCCCC3)no2)cc1OC	59*	61	-4	-6	0	18
O=C(NC1CCC1)[C@H]1[C@H](CO)[C@H]2Cn3c(cccc3=O)[C@@H]1N2Cc1cc(F)ccc1F	-2	/	/	/	/	/
O=S(=O)(NCc1cc(-c2ccccc2Cl)no1)c1ccccc1	2	-11	1	-5	1	-5
Cc1ccc(S(=O)(=O)Nc2ncnc3sc(C)c(C)c23)cc1	2	-4	1	1	1	/
O=C(CSc1nc2ccc(Cl)cc2[nH]1)c1cccs1	?	54	37*	1	0	0
COc1ccc(S(=O)(=O)N(C)C[C@@H]2Oc3ccc(NS(=O)(=O)c4cn(C)cn4)cc3CC(=O)N([C@H](C)CO)C[C@@H]2C)cc1	5	/	/	/	/	/
O=C(c1ccc(F)cc1)N1CC[C@@H]2[C@H](CO)Nc3ccc(-c4ccccc4F)cc3[C@@H]21	5	/	/	/	/	/
COCCNC(=S)N(C)[C@H]1C[C@H]2c3[nH]c4cccc(-c5ccccc5)c4c3CCN2C(=O)[C@H]1[C@H](C)O	/	/	-10	/	/	/
FC(F)(F)c1ccccc1Cc1c(-c2ccc(Cl)cc2)nc2ccc(Br)cn12	42*	/	0	/	/	/
O=C(OCc1ccccc1)N1CCC2CC1c1ccc(/C=C/CCCCl)cc12 (stereo unspecified)	59*	/	1	/	/	/
Cc1cc(/C=C(/C#N)c2nc3ccccc3[nH]2)c(C)n1-c1ccccc1C(=O)O	/	13	-2	13	29	11
COc1cccc2nc3cc(C)c(C)cc3nc12	-8	0	34*	19	2	29
COCc1nn2c(N)c(-c3ccccc3)cnc2c1-c1ccccc1	50*	108*	8	-11	-5	/
Cc1ccc2nc(SCC(=O)c3cc(C)n(C)c3C)[nH]c2c1	/	5	/	-7	-5	71*
O=C(CNC(=O)c1cccs1)OCC(=O)c1ccc([N+](=O)[O-])cc1	/	-11	-1	-10	-1	16
Cc1noc(C)c1NC(=O)NCC[C@@H]1CC[C@H](NC(=O)Cc2cccnc2)[C@H](CO)O1	1	/	/	/	/	/
CC1Cc2ccccc2N1C(=O)COC(=O)/C=C/c1ccc(F)cc1 (stereo unspecified)	-7	-7	-1	1	2	/
CO[C@H]1CN(C)C(=O)c2ccc(NC(=O)Nc3cc(F)ccc3F)cc2OC[C@@H](C)N(C)C[C@H]1C	-1	/	/	/	/	/
CCC1(C)Cc2nc3sc(C(=O)O)c(N)c3cc2CO1 (stereo unspecified)	18	24	/	-5	-2	42
C[C@@H]1CCCCO[C@H](CN(C)S(=O)(=O)c2ccccc2)[C@@H](C)CN([C@H](C)CO)C(=O)c2cc(NC(=O)C3CCCCC3)ccc2O1	-5	/	/	/	/	/
C[C@@H]1CN([C@H](C)CO)C(=O)c2cc(NC(=O)C3CCCCC3)ccc2O[C@@H](C)CCCCO[C@@H]1CN(C)Cc1ccc(C(=O)O)cc1	2	/	/	/	/	/
C[C@@H]1CN([C@H](C)CO)C(=O)c2cccc(NS(=O)(=O)c3cccs3)c2O[C@H]1CN(C)C(=O)Nc1ccc2c(c1)OCO2	7	/	/	/	/	/
COc1cc(CNc2ccc(N3CCOCC3)cc2)ccc1OCC(=O)NC(C)(C)C	5	-5	0	-6	-2	/
SMILES	esBAF inh	MITF act	Wnt bcat act	A3G deaminase	A3A deaminase	PHOSPHO1 inh
Cc1ccc(O)c(N=Cc2ccc(C)s2)c1	59*	0	/	-1	1	-11
Oc1c(C(c2ccccc2)N2CCc3ccccc3C2)sc2ncnn12 (stereo unspecified)	4	/	8	-7	-3	-8
C[C@@H]1CN([C@H](C)CO)C(=O)c2cc(C#CCN(C)C)cnc2O[C@H]1CN(C)C(=O)c1ccc(F)cc1	-1	/	/	/	/	/
CCOC(=O)CSC1=C(C#N)C(c2ccc(F)cc2)C(C(C)=O)=C(C)N1 (stereo unspecified)	/	7	/	-1	1	79*
O=C(COc1ccccc1[N+](=O)[O-])N/N=C/c1cccc(OC(=O)c2ccc3c(c2)OCO3)c1	/	95*	29	-5	-3	-4
CS(=O)(=O)Nc1ccc2c(c1)[C@@H]1C[C@@H](CC(=O)NCc3ccc(-c4ccccc4)cc3)O[C@@H](CO)[C@@H]1O2	-34	/	/	/	/	/
O=C(CSc1nnc2ccccn12)N1CCc2ccccc2C1	52*	35	/	-6	4	48
C[C@@H]1CN([C@@H](C)CO)C(=O)Cc2cc(NS(=O)(=O)c3cccs3)ccc2O[C@H]1CN(C)C(=O)Nc1ccccc1	3	/	/	/	/	/
O=C(C[C@@H]1CC[C@@H]2[C@H](COC[C@H](O)CN2Cc2cc(F)ccc2F)O1)NCc1ccccc1	6	/	/	/	/	/
COc1cc(NS(=O)(=O)c2ccc(NC(=O)CSC3=NCCS3)cc2)nc(OC)n1	/	/	/	-3	7	76*
COc1ccccc1-c1cnc2c(c1)C(=O)N([C@@H](C)CO)C[C@H](C)[C@@H](CN(C)C(=O)c1ccncc1)O2	-2	/	/	/	/	/
O=C(C[C@@H]1C[C@@H]2c3cc(NC(=O)c4cccnc4)ccc3O[C@@H]2[C@H](CO)O1)NCc1ccccc1	1	/	/	/	/	/
Oc1ccc(/C=N/Nc2ncnc3nc[nH]c23)cc1	0	-2	1	-5	4	27
Cc1c(C(=O)NCc2cccs2)oc2ccc(Br)cc12	51*	/	/	-6	0	-2
CCCCCC(=O)Nc1nc2ccccc2[nH]1	?	/	53*	-2	1	6
O=c1cc(-c2ccccc2)oc2ccc(O)cc12	31	57	59*	0	2	6
